According to PubChem BioAssay AID2284368 (EPA ToxCast):
Results filed as inconclusive are left out. Calls of active or inactive are those of the source. How the source made its calls: active means hit-call score of the fitted dose curve at least 0.9, where 1 is the maximum; inconclusive means response in the unintended direction; inactive means score below 0.9.

target: Estrogen receptor (Homo sapiens) (UniProt P03372); experiment: ATG_hERa_EcoTox2: Attagene TRANS-FACTORIAL EcoTox-2 HepG2 Assay for human Estrogen Receptor (ER)
Experimental: ATG_EcoTox2 is a cell-based, multiplexed assay created by modifying the existing Attagene TRANS-FACTORIAL system to include a panel of nuclear receptors from some or all the following species: human (Homo sapiens), african clawed frog (Xenopus laevis), rainbow trout (Oncorhynchus mykiss), japanese medaka (Oryzias latipes), and zebrafish (Danio rerio). The ECOTOX2-FACTORIAL format uses HepG2, a human liver cell line, with measurements taken at 24 hours after chemical dosing in a 24-well plate. ATG_hERa_EcoTox2 is one of 29 assay components measured or calculated from the ATG_EcoTox2 assay. It is designed to make measurements of mRNA induction, a form of inducible reporter, as detected with fluorescence intensity signals by Reverse transcription polymerase chain reaction (RT-PCR) and Capillary electrophoresis technology.The assay endpoint ATG_hERa_EcoTox2 was analyzed in the positive analysis fitting direction relative to DMSO as the negative control and baseline of activity. Using a type of inducible reporter, measures of mRNA for gain-of-signal activity can be used to understand the reporter gene at the transcription factor-level as they relate to the gene ER. Furthermore, this assay endpoint can be referred to as a primary readout, because this assay has produced multiple assay endpoints where this one serves a reporter gene function. To generalize the intended target to other relatable targets, this assay endpoint is annotated to the nuclear receptor intended target family, where the subfamily is steroidal.
Human liver HepG2 cells are transiently transfected with multiple reporter transcription units (MRTUs) in 6-well plates using FuGene 6 reagent (Roche; 3 ml FuGene/1 mg DNA). The MRTU constructs are regulated by a cis-regulating element (promoter). Each RTU expresses a GAL4-UAS that regulates the transcription of a nearby target reporter gene sequence. A major difference between the CIS and TRANS system is that in CIS activities of endogenous TFs are measured, whereas the TRANS assay evaluates changes in activities of exogenous, chimeric NR-Gal4 proteins. […] At the end of 24 hour incubation, total RNA was isolated using TriZol reagent (Invitrogen). The isolated RNA is then reverse-transcribed using oligo(dT) primer and Mo-MLV reverse transcriptase (Invitrogen) with DNAse I (Ambion) treatment for 30 min. The one-tenth of the produced cDNA was amplified by PCR using Taq DNA polymerase (Invitrogen) and two reporter sequence-specific primers. The PCR products were fluorescently labeled by primer extension with 6-arboxyfluorescein (6-FAM) 5'-labeled reporter sequence-specific primer (2 min at 95 C, 20 s at 68 C and 10 min at 72 C) and these products were digested with 5U of HpaI (New England Biolabs) for 2h at 37 C. The fragments were purified using Qiaquick PCR columns (Qiagen), analyzed on an ABI 3130xL genetic analyzer (Applied Biosystems) with peak positions identified by using a set of X-rhodamine (ROX)-labeled MapMarker1000 molecular weight standards (BioVentures). The raw capillary electrophoresis data was processed using Attagraph software (Attagene).

Chain of Estrogen receptor (Homo sapiens) (P03372 whole entry, looked up): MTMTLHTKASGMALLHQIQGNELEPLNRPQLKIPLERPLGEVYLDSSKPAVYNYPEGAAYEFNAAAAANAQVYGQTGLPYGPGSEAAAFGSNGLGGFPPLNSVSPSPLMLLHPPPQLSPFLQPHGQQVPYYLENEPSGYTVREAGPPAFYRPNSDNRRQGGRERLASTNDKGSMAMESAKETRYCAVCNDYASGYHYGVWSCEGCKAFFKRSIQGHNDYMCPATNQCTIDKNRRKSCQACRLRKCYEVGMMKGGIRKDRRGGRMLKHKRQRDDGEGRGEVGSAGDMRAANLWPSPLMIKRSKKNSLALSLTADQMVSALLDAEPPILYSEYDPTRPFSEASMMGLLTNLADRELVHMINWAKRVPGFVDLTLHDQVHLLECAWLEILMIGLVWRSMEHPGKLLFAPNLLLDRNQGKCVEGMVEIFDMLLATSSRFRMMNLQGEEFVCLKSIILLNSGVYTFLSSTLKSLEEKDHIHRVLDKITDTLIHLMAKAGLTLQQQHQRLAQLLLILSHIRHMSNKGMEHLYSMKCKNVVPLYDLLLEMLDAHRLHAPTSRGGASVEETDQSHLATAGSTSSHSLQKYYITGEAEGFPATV

| SMILES | AC50 | outcome |
| --- | --- | --- |
| CC(C)(Oc1ccc(CCNC(=O)c2ccc(Cl)cc2)cc1)C(=O)O | 122 µM (active) |  |
| CC(c1cc2ccccc2s1)N(O)C(N)=O (stereo unspecified) | 50 µM (active) |  |
| CC(C)(Oc1ccc(C2CC2(Cl)Cl)cc1)C(=O)O (stereo unspecified) |  | inactive |
| CN(CCOc1ccc(CC2SC(=O)NC2=O)cc1)c1ccccn1 (stereo unspecified) |  | inactive |
| Cc1c(C)c2c(c(C)c1O)CCC(C)(COc1ccc(CC3SC(=O)NC3=O)cc1)O2 (stereo unspecified) |  | inactive |
| CC(C)OC(=O)C(C)(C)Oc1ccc(C(=O)c2ccc(Cl)cc2)cc1 |  | inactive |
| C=C(c1ccc(C(=O)O)cc1)c1cc2c(cc1C)C(C)(C)CCC2(C)C |  | inactive |
| Cc1ccc(C)c(OCCCC(C)(C)C(=O)O)c1 | 50 µM (active) |  |
| C[C@@H]1C[C@H]2[C@@H]3CCC4=CC(=O)C=C[C@]4(C)[C@@]3(F)[C@@H](O)C[C@]2(C)[C@@]1(O)C(=O)COP(=O)(O)O |  | inactive |
| C[C@]12C=CC(=O)C=C1CC[C@@H]1[C@@H]2C(=O)C[C@@]2(C)[C@H]1CC[C@]2(O)C(=O)CO | 29.2 µM (active) |  |
| Cc1cccc(Nc2cc(Cl)nc(SCC(=O)O)n2)c1C |  | inactive |
